Tests used:
[1] = biological target: MAP/microtubule affinity-regulating kinase 3 (Homo sapiens) (UniProt P27448); details: at 1 µM;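 also: reported values are averaged percent inhibition of MARK3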
[2] = biological target: T1, MAP/microtubule affinity-regulating kinase 4 (Homo sapiens) (UniProt Q96L34); details: at 0.1 µM
T1 sequence (whole entry): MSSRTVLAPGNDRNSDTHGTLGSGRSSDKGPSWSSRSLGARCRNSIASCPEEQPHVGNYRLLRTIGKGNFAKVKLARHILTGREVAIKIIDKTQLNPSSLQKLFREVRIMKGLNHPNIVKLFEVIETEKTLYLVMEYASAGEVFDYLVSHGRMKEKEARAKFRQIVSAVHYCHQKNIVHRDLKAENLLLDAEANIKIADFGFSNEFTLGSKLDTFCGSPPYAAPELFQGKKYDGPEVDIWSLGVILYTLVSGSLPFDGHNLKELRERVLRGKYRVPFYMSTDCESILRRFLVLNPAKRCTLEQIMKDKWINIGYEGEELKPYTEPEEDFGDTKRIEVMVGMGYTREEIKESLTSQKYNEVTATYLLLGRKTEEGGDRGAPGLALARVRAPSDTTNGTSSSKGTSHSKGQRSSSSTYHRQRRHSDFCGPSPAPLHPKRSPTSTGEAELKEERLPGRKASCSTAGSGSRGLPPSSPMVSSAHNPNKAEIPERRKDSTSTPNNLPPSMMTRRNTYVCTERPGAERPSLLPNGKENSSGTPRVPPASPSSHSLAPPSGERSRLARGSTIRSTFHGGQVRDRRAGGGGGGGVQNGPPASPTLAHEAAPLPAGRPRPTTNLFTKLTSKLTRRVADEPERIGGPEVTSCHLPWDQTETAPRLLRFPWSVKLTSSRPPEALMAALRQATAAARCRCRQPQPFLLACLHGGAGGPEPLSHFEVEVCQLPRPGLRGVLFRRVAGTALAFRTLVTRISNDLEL

[3] = biological target: T1, MAP/microtubule affinity-regulating kinase 4 (Homo sapiens); details: at 1 µM
[4] = biological target: Maternal embryonic leucine zipper kinase (Homo sapiens) (UniProt Q14680); details: at 0.1 µM
Maternal embryonic leucine zipper kinase (Homo sapiens), sequence (Q14680 whole entry, looked up): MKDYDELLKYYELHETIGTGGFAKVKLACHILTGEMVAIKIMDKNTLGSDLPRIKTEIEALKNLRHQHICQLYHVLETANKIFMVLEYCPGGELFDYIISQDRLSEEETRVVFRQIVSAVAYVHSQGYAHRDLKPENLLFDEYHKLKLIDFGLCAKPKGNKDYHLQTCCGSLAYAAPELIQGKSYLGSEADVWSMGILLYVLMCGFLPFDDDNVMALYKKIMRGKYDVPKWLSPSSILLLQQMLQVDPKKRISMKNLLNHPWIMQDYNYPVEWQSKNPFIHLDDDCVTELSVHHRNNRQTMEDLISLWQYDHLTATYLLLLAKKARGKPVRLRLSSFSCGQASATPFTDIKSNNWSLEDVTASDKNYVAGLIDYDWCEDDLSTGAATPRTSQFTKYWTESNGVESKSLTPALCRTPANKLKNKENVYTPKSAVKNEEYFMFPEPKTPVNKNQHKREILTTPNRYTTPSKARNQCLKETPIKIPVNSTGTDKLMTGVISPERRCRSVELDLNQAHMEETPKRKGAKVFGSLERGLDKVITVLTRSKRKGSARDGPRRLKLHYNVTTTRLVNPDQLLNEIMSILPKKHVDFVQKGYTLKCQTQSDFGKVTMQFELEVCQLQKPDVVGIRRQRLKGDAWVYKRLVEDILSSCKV

[5] = biological target: Maternal embryonic leucine zipper kinase (Homo sapiens) (UniProt Q14680); details: at 1 µM
[6] = biological target: MAP kinase-interacting serine/threonine-protein kinase 1 (Homo sapiens) (UniProt Q9BUB5); details: at 0.1 µM
MAP kinase-interacting serine/threonine-protein kinase 1 (Homo sapiens), sequence (Q9BUB5 whole entry, looked up): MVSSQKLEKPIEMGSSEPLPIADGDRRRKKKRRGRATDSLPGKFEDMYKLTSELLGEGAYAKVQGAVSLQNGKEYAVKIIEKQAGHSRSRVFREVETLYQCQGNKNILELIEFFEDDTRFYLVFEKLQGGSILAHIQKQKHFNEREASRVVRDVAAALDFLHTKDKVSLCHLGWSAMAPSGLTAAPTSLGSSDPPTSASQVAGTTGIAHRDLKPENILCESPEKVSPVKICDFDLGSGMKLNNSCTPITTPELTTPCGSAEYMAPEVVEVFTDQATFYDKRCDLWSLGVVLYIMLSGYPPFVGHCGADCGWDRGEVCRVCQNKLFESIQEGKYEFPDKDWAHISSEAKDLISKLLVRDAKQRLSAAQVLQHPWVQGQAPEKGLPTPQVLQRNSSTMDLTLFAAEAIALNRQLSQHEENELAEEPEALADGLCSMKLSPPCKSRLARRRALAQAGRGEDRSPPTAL

[7] = biological target: MAP kinase-interacting serine/threonine-protein kinase 1 (Homo sapiens) (UniProt Q9BUB5); details: at 1 µM
[8] = biological target: MAP kinase-interacting serine/threonine-protein kinase 2 (Homo sapiens) (UniProt Q9HBH9); details: at 0.1 µM
MAP kinase-interacting serine/threonine-protein kinase 2 (Homo sapiens), sequence (Q9HBH9 whole entry, looked up): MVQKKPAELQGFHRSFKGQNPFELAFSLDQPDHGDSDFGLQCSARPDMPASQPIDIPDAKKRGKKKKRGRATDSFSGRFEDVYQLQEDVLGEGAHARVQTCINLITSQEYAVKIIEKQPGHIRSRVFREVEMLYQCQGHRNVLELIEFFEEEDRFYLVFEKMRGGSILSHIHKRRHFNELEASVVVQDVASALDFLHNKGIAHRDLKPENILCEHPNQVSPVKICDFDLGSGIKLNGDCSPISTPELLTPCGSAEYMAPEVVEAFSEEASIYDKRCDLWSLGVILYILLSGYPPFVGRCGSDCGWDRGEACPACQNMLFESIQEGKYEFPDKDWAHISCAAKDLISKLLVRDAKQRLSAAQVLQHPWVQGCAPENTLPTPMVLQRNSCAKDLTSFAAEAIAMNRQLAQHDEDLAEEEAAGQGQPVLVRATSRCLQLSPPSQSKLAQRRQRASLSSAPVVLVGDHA

[9] = biological target: MAP kinase-interacting serine/threonine-protein kinase 2 (Homo sapiens) (UniProt Q9HBH9); details: at 1 µM
[10] = biological target: Serine/threonine-protein kinase MARK2 (Homo sapiens) (UniProt Q7KZI7); details: at 0.1 µM;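 also: mean percent inhibition of PAR-1Balpha kinase activity, reported from the GSK PKIS screen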
Serine/threonine-protein kinase MARK2 (Homo sapiens), sequence (Q7KZI7 whole entry): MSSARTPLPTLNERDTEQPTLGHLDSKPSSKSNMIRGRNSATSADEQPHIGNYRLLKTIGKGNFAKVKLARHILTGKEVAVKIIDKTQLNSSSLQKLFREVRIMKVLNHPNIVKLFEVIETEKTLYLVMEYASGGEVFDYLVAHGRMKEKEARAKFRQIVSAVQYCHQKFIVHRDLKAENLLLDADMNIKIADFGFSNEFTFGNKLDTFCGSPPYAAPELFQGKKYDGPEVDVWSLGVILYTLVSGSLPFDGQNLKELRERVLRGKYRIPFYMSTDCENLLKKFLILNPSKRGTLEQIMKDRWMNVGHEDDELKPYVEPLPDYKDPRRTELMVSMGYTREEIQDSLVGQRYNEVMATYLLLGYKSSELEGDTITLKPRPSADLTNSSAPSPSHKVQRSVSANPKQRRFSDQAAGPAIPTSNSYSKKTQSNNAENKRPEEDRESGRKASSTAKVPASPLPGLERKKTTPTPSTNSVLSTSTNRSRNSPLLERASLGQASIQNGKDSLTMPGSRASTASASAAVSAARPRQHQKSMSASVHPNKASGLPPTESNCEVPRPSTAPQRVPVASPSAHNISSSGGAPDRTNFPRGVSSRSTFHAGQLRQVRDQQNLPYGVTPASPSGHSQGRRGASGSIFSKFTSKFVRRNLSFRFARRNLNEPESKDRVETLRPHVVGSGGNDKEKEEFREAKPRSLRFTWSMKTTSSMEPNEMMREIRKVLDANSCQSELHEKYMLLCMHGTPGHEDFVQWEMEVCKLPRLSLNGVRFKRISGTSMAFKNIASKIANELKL

MAP/microtubule affinity-regulating kinase 3 (Homo sapiens), sequence (P27448 whole entry, looked up): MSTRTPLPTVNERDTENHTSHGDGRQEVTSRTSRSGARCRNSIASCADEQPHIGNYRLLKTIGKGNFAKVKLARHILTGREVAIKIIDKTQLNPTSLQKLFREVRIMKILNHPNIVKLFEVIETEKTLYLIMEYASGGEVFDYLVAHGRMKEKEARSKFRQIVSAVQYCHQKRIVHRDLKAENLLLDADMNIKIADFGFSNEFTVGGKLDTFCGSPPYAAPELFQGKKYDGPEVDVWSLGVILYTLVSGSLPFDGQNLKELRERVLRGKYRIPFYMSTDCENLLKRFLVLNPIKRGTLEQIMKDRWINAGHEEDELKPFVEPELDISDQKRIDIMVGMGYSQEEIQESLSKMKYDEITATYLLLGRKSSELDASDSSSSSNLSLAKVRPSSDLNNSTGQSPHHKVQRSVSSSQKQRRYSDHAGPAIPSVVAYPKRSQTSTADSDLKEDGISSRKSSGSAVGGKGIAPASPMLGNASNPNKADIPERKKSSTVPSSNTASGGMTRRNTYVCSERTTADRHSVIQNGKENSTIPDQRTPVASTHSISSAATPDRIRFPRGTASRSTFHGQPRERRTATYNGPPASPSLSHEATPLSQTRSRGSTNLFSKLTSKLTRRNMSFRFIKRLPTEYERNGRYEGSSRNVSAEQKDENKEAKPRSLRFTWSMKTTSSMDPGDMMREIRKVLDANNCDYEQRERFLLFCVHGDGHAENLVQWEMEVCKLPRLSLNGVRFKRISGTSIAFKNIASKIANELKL

Row | SMILES | inhibition [1] | inhibition [2] | inhibition [3] | inhibition [4] | inhibition [5] | inhibition [6] | inhibition [7] | inhibition [8] | inhibition [9] | inhibition [10]
1 | Nc1nonc1-c1nc2cnccc2n1C1CCCCC1 | 24.2% | 2.83% | 10.8% | 10.3% | 74.6% | -0.38% | 4.63% | 0.19% | 8.42% | 3.67%
2 | CCn1c(-c2nonc2N)nc2c(C#CC(C)(C)O)ncc(OC[C@@H]3CCCN3)c21 | 67.9% | 11.6% | 55.2% | 1.75% | 18.4% | 1.39% | 1.82% | 0.48% | -0.07% | 12.9%
3 | NS(=O)(=O)c1ccc(N/C=C2\C(=O)Nc3ccc4ncsc4c32)cc1 | 42.9% | 11% | 46.3% | 38.6% | 89.5% | 4.69% | 24% | 0.94% | 10.5% | 6.29%
4 | NS(=O)(=O)c1ccc(-c2ccc3c(NC(=O)C4CC4)n[nH]c3c2)cc1 | 5.56% | 0.63% | 2.61% | 0.83% | 1.42% | 4.28% | 17.9% | 0.71% | 6.29% | 0.75%
5 | COc1cc(C=NNc2ncnc3c2cnn3Cc2ccccc2)ccc1O | 4.6% | 1.11% | 3.25% | 13.2% | 47.1% | -2.04% | 0.25% | -0.35% | 1.29% | 1.79%
6 | NC(=O)c1sc(-n2cnc3cc(C(F)(F)F)ccc32)cc1OCc1ccccc1Br | 0.82% | 2.12% | 1.92% | 4.69% | 0.55% | 1.99% | 2.87% | 1.3% | 2.88% | -0.02%
7 | Fc1ccc(-c2ncn(C3CCNCC3)c2-c2ccnc(Oc3ccccc3)n2)cc1 | -0.46% | 1.68% | 1.42% | 3.76% | 4.43% | 1.38% | 2.07% | 1.12% | 0.76% | -1.21%
8 | COc1cc2c(cc1Nc1nc(Nc3ccsc3C(N)=O)c3cc[nH]c3n1)N(C(=O)CN(C)C)CCC2 | 4.97% | 0.47% | 0.65% | 1.24% | 11.3% | 0.63% | 0.17% | -0.68% | 0.28% | 2.05%
9 | CCn1c(-c2nonc2N)nc2c(C#CCN)ncc(OCCCN)c21 | 11.4% | 3.8% | 6.19% | -1.84% | 16% | -0.19% | 7.05% | 5.13% | 10.2% | 7.01%
10 | COc1cccc(-n2ncc3c(N/N=C/c4ccncc4)ncnc32)c1 | 7.7% | 1.15% | 5.01% | 2.47% | 6.51% | 23.2% | 70.4% | 15.2% | 59.2% | 1.24%
11 | Cc1cc(-c2ccco2)cc(C)c1/C=C/c1cncc(-c2nn[nH]n2)c1 | 1.64% | 1.35% | 1.35% | 1.3% | 0.19% | 3.16% | 29.9% | 4.58% | 35.2% | 1.91%
12 | COc1cccc(COc2cc(-n3cnc4ccccc43)sc2C(N)=O)c1 | 2.02% | 1.15% | 1% | -2.92% | -8.42% | 1.73% | 12% | -0.04% | 6.31% | -2.23%
13 | CCn1c(-c2nonc2N)nc2c(C#CC(C)(C)O)ncc(OCC3CCNCC3)c21 | 68.8% | 10.5% | 54.5% | 6.83% | 31.6% | 1.39% | 9.05% | 0.56% | 4.38% | 11.3%
14 | CCn1c(-c2nonc2N)nc2c(C#CC(C)(C)O)nc(O[C@@H](CN)c3ccccc3)cc21 | 101% | 74.5% | 90.7% | 42.2% | 90.4% | 0.51% | 6.37% | 5.3% | 33.1% | 63.9%

Source: ChEMBL document CHEMBL1961873, “Compounds: GSK PKIS; Assays: Nanosyn kinase panel” (2012)
